According to ChEMBL document CHEMBL3988442, “University of Dundee, Small-Polar-MMV Screening Library” (2021):
Among all 48,000 compounds or so, about 13,000 (27%) showed an effect of 50% or more. Some of the results follow.

System: Wolbachia pipientis
Experiment: Anti-Wolbachia Cell-Based Screen
Format: functional
Parameters: scale not given: in the data most compounds retested in dose-response had high values
Details: 5 µM

SMILES | Percent Effect [%]
CCN(C)Cc1n[nH]c(=O)n1-c1ccc(C)c(C)c1 | 100.3
Cc1cc(C)nc(Nc2cc(C3CCCN(C)C3)nc(C)n2)n1.O=CO (stereo not given) | -14.01
CCc1oc(C(=O)N(C)Cc2nonc2C)cc1CN(CC)CC | 117.2
CCSCCC(=O)NC1CCN(C(C)c2ccccc2)CC1 (stereo not given) | -12.67
NC(=O)C1(CNCc2csc(-c3cccs3)n2)CCOCC1 | -0.8866
CCC(C)C(=O)NCc1cccc(N2CCCCC2=O)c1 (stereo not given) | -5.78
Cc1ccc(CN(C)C(C(=O)O)c2ccc3c(c2)OCO3)o1 (stereo not given) | 114
Cc1cn2nc(N3CCCC3C(=O)N3CCOCC3)sc2n1 (stereo not given) | -18.11
O=C(c1cccnc1)N1CCN2C(=O)N(Cc3ccc(F)cc3)C[C@H]2C1 | 2.014
CCC(Nc1ncnc2sc(C(=O)O)c(C)c12)c1ccnn1C (stereo not given) | -0.5167
O=C(O)C(F)(F)F.O=C(c1cscn1)N1C[C@H]2CCCC(OCc3cccnc3)[C@H]2C1 (stereo not given in full) | -12.9
N[C@H]1CN(Cc2cnc(N3CCCC3)nc2)C[C@@H]1C1CC1 | -16.17
COCCNC(=O)[C@@H]1CC[C@@H]2[C@@H](CCN2c2ncc(F)cn2)O1.O=C(O)C(F)(F)F | -10.3
CNC(=O)C1(N(C)CCc2ccccc2)Cc2ccccc2C1 | 30.02
CSc1nccc(NCc2cc3n(n2)CCCN(C(=O)C2CCC2)C3)n1 | 104.3
CCc1nccn1CC(=O)Nc1cccc(C(=O)N(C)C)c1 | 117.3
Fc1cccc(Cl)c1CN1CCC(c2n[nH]c3ncccc23)CC1 | 100.4
Cc1n[nH]c(C2CN(C(=O)c3cnc[nH]3)CCO2)n1 (stereo not given) | -6.3
CCn1nc(CC(C)C)cc1C(=O)N1CC(c2ccncc2)C1 | 2.203
Cn1ccnc1CN1CCN(Cc2cc(-c3ccccc3)no2)CC1 | 10.9
CN(CCn1ccc2ccccc21)C(=O)Cc1nnn[nH]1 | -2.882
Cn1cc(C(=O)CC2CCCN2C(=O)c2coc3ccccc23)cn1 (stereo not given) | 99.8
O=C(CCC1CCCC1)N1CCC(c2ncc3c(n2)CCNC3)CC1 | -4.401
O=C(O)C(F)(F)F.O=C(c1ccccc1F)N1CCC2(CC1)CC(Oc1ccccn1)CO2 (stereo not given) | 109.1
Cc1nc(-c2cnn(C)c2)nc2c1CN(C(=O)c1ccc[nH]1)CC2 | -2.829

SMILES | Percent Effect [%]
N#Cc1ccc(CNc2ncc(C#N)cc2Cl)cc1 | 12.93
CCC1CN(C(=O)c2ccc(O)cn2)CCC(=O)N1Cc1ccccc1 (stereo not given) | -29.96
Cc1cc(C(=O)N2C[C@H](C(C)C)[C@@H](N(C)C)C2)cs1 | 81.51
O=C(NCC1CCOC1)c1ccc(OCC(F)(F)F)nc1 (stereo not given) | -6.921
CO[C@@H]1CCN(C2CCOCC2)C[C@@H]1Cc1ccccc1.O=C(O)C(F)(F)F | -11.13
CNC(=O)CS(=O)(=O)Cc1ccc(OC)c(F)c1 | -52.3
CNC(=O)c1ccc(CN(C(=O)c2scnc2C)C2CC2)cc1 | 4.078
CC(=O)Nc1nc(C(=O)NCCOc2ccccc2)cs1 | -21.48
COc1ccc(C2(c3nc(-c4cccnc4)no3)CCOCC2)cc1 | -4.756
CN1CCN(c2ncnc3c2CCN(Cc2nccn2C)CC3)CC1 | -1.995
CCOc1cccc2c1OCC(C(=O)NS(=O)(=O)c1cncc(Br)c1)=C2 | 125.8
CS(=O)(=O)Cc1cccc(C(=O)N2CCCC(n3cccn3)C2)c1 (stereo not given) | 7.401
CC(C)CN1CCCC2(CCN(C(=O)c3cnccn3)C2)C1 (stereo not given) | -16.61
CN(C)c1cc2c(nn1)CCN(C(=O)c1cc3c(s1)CCCC3)C2 | 1.352
Cn1cc(C(=O)N2CCOc3cc(F)ccc32)ccc1=O | -3.875
CN(C)C(=O)c1n[nH]c2c1CN(CC1CCCCC1)C2.O=C(O)C(F)(F)F.O=C(O)C(F)(F)F | 93.81
Cc1cccnc1N1CCN(Cc2cc(O)c3cccc(F)c3n2)CC1 | -4.875
COc1ccc(NC(=O)N2CCCC2c2ccncc2)cn1 (stereo not given) | -8.379
CN(CCCc1nccn1C)C(=O)C1CCN(C(=O)C2CC2)CC1 | 15.41
CCOCCCNC(=O)c1cccn1Cc1cccnc1 | -15.39
CC(Cn1ccnc1)NC(=O)NCCc1ccccn1 (stereo not given) | -12.71
CCOCC1CN(C(=O)Cc2ccccn2)Cc2cnn(C)c21.O=C(O)C(F)(F)F.O=C(O)C(F)(F)F (stereo not given) | 117.4
CC(C)c1nc(C2CCCN(C(=O)CCCn3ccnc3)C2)no1 (stereo not given) | 94.72
O=C(c1cc(Cl)ccc1F)N1CCCC1Cn1cccn1 (stereo not given) | 101.1
C(=C\c1ccc(CN2CCCC2)cn1)/c1ccccc1 | -4.188
